This is one part of a sample in which hits are shown more often than they occur.
IMPase cell inh: qHTS Assay for Identifying the Cell-Membrane Permeable IMPase Inhibitors; AID 901, 2007; CHO-M1 cells, IP1 accumulation, HTRF TR-FRET ratio; inhibition (IP1 accumulation), % at 46.1 µM; Inositol monophosphatase 1 (Rattus norvegicus), P97697; 120,000 tested, under 10 active; active = well fitted curve in the direction sought with a large enough effect in the signal ratio, not every such curve was filed as active; inconclusive = small, poorly fitted or top-dose-only effect, or a change in a side signal; inactive = no such curve, though single readings can be large or run the other way; the % refers to the signal ratio;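 note: cells stimulated with carbachol in lithium chloride buffer; higher means more IMPase inhibition seen as more IP1 and lower FRET ratio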
Target sequence (P97697 whole entry, looked up): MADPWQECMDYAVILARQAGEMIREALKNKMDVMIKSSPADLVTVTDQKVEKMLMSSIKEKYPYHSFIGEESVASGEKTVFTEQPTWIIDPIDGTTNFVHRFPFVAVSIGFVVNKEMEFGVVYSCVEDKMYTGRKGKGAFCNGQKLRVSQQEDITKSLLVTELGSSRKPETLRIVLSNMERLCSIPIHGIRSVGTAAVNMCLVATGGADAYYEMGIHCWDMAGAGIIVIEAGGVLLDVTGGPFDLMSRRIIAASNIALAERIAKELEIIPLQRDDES
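Elevated IP1 in lysates lowers TR-FRET signal (665/620 ratio and 620 channel reported). Cells were CHO-M1, given carbachol (50 uM as added) plus 50mM LiCl, pH 7.4, 30 min, 37C; compounds titrated up to 46 uM; AC50 by Hill equation.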
Lamin A splicing: qHTS Assay for Modulators of Lamin A Splicing | AID 1487, 2009 | HeLa LMNA splicing GFP/RFP minigene ratio, 48 h | actives 0.01% (n = 200,000) | Potency, µM (doses to about 46.1 µM), usual class: inhibitors; active = well fitted inhibition curve with a large enough effect in the signal ratio, with a control signal flat, not every such curve was filed as active; inconclusive = small, poorly fitted or top-dose-only effect, or effect the other way, or a change in a side signal; the % refers to the signal ratio
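S3 HeLa cells stably expressing lamin A-EGFP splicing minigene plus DsRed2, 600 cells/well, 48 h compound exposure at 37C. Laser-scanning cytometry; analysed as GFP (500-530 nm)/RFP (575-640 nm) total intensity ratio; 0.5% DMSO vehicle.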
IMPase Li inh: qHTS Assay for Identifying the Cell-Membrane Permeable IMPase Inhibitors: Potentiation with Lithium | CHO-M1 cells, IP1 TR-FRET (IP-One), carbachol + lithium | Potency, µM (top dose mostly 59.4 µM), most hits filed as inhibitors | actives 0.35% (n = 210,000); active = well fitted inhibition curve with a large enough effect; inconclusive = small, poorly fitted or top-dose-only effect; inactive = no such curve, though single readings can be large or run the other way;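 note: IP1 builds up when IMPase is blocked and the TR-FRET signal falls; nearly all actives have a fitted effect of over 50% in size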
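Lithium-sensitised IP1 accumulation assay; M1-expressing CHO cells treated 30 min at 37C with compound. Competitive antibody detection by time-resolved FRET followed a 10 min room-temperature lysis step.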
Of the large screens only hits and unclear results are named; the others gave an inactive call.

CCCCOc1ccc(-c2c(C(=O)Nc3ccccc3)c(C)[nH]c(=S)c2C#N)cc1	IMPase Li inh 8.9µM (no result: IMPase cell inh)
O=C(NCCC1=CCCCC1)c1ccc(=O)oc1	none
CNC(=O)C(Sc1nc(C)nc2c1oc1ccccc12)C(C)=O (stereo not drawn)	IMPase Li inh 4.5µM
CCc1nnc(NC(=O)CSc2nc3ccccc3s2)s1	none
S=c1[nH]nc(-c2ccc3ccccc3n2)n1-c1cc(Cl)cc(Cl)c1	IMPase Li inh 10µM
O=C(CSC1=Nc2ccccc2N=C(c2ccc(F)cc2)C1)NCc1ccccc1	none (no result: IMPase cell inh, IMPase Li inh)
C[C@H]1Cc2c(COc3ccccc3)nc3c(c2CO1)CN(S(=O)(=O)c1ccc(Cl)c2nonc12)CC3	Lamin A splicing inconclusive (no result: IMPase cell inh)
CCc1nnc(NC(=O)CSc2nc(-c3ccccc3)nc3ccccc23)s1	IMPase Li inh 10µM (no result: IMPase cell inh)
O=c1c(CCc2ccccc2)nc2cnc(Oc3ccccc3)nc2n1C[C@H]1CCCO1	none (no result: IMPase cell inh, Lamin A splicing)
O=C(NCCC1=CCCCC1)c1coc(=O)c(Br)c1	Lamin A splicing inconclusive, IMPase Li inh 28µM
CC1=NOC(=O)/C1=C\c1ccc(-c2cccc(Cl)c2)o1	none
Cc1c(N2C(=O)C(=O)/C(=C(/O)c3ccc(Br)cc3)C2c2cccnc2)c(=O)n(-c2ccccc2)n1C (stereo not drawn)	IMPase Li inh 8.9µM (no result: IMPase cell inh, Lamin A splicing)
C=CCNC(=O)N1CCc2nc(COc3ccccc3)c3c(c2C1)CO[C@@H](C)C3	none (no result: IMPase cell inh)
C=CC1=C2C=C(C3CC3)N(Cc3ccccc3)C=C2C(=O)C(C)(OC(=O)c2ccco2)C1=O (stereo not drawn)	none (no result: IMPase cell inh)
CCOC(=O)c1sc(NC(=O)CSc2nnnn2-c2ccc(C)cc2C)nc1C	IMPase Li inh 10µM
CC1=NOC(=O)/C1=C\c1ccc(-c2ccccc2Br)o1	IMPase Li inh 7.1µM (no result: IMPase cell inh, Lamin A splicing)
Cc1cc2cc3c(cc2nc1SCC(=O)O)CCC3	IMPase Li inh 3.5µM (no result: IMPase cell inh, Lamin A splicing)
CCc1nnc(NC(=O)CSc2ncnc3c2cnn3-c2ccc(OC)cc2)s1	IMPase Li inh 10µM
CCc1nnc(NC(=O)CSc2ccc(-c3ccc(F)cc3)nn2)s1	none (no result: IMPase cell inh, Lamin A splicing)
COC(=O)c1ccc(Oc2c(C)oc3c(CN4CCN(C)CC4)c(O)ccc3c2=O)cc1	IMPase Li inh 13µM
Cc1ccc(C(=O)C2=C(O)C(=O)N(CCCn3ccnc3)C2c2ccc(OC(C)C)cc2)o1 (stereo not drawn)	IMPase cell inh inconclusive, IMPase Li inh 14µM
CCOC(=O)CNC(=O)CSc1ncnc2c1cnn2-c1ccc(OC)cc1	none
CCc1nc(SCC(=O)NCCc2ccccc2)c2oc3ccccc3c2n1	none
CCc1nnc(NC(=O)CSc2nc(C3CCCCC3)nc3ccccc23)s1	IMPase cell inh inconclusive, IMPase Li inh 7.9µM
O=C(CSc1nc(C2CCCCC2)nc2ccccc12)NCc1ccco1	none (no result: IMPase cell inh, Lamin A splicing)
COC(=O)c1ccc(C(NC(=O)OCc2ccccc2)/C(=C/[C@@H](C)C(=O)N(C)Cc2ccccc2)c2cccnc2)cc1 (stereo partly drawn)	none (no result: IMPase cell inh, Lamin A splicing)
CCCOc1ccc(C2C(C(=O)c3ccc(C)o3)=C(O)C(=O)N2Cc2cccnc2)cc1 (stereo not drawn)	IMPase Li inh 10µM
COC(=O)/C=C\c1cc(O)ccc1O	none (no result: Lamin A splicing)
CCOc1ccc(C2C(C(=O)c3ccco3)=C(O)C(=O)N2CCCn2ccnc2)cc1 (stereo not drawn)	none
CCC(Cl)CC(Cl)C(Cl)C(Cl)C(Cl)C(C)Cl (stereo not drawn)	none (no result: IMPase cell inh, Lamin A splicing)
CCOc1ccc(C2C(C(=O)c3ccco3)=C(O)C(=O)N2Cc2cccnc2)cc1 (stereo not drawn)	none
O=C(CN1CCCC1)Nc1nnc(-c2cccs2)s1	none (no result: IMPase cell inh)
CCOC(=O)c1sc(NC(=O)CSc2nnnn2-c2ccc(C)c(C)c2)nc1C	none
N[C@@H](CSCc1ccccc1)C(=O)O	none (no result: IMPase cell inh, Lamin A splicing)
CCc1nnc(NC(=O)CSc2ccc(-c3cccs3)nn2)s1	IMPase Li inh 4µM (no result: IMPase cell inh, Lamin A splicing)
Cc1nc(SCC(=O)NCCc2ccccc2)c2oc3ccccc3c2n1	IMPase Li inh 6.3µM
CCOC(=O)c1c(C)[nH]c(=S)c(C#N)c1-c1ccc(OC)cc1	IMPase cell inh inconclusive
Cc1ccccc1NC(=O)CSc1nc2cc3c(cc2cc1C)CCC3	IMPase cell inh inconclusive, Lamin A splicing inconclusive
COc1cc(-c2nc(C(N)=O)c3c(n2)n(-c2cccc(C)c2)c(=O)n3C)cc(OC)c1OC	none (no result: IMPase cell inh, IMPase Li inh)
Fc1ccc(-n2c(-c3ccc4ccccc4n3)n[nH]c2=S)cc1	Lamin A splicing inconclusive (no result: IMPase cell inh)
Cc1ccc(-n2nnnc2SCC(=O)NNC(=O)c2ccco2)c(C)c1	none
CC(C)OC(=O)CC(=O)CSc1nc(-c2ccc(F)cc2)cc(-c2ccccc2)c1C#N	Lamin A splicing inconclusive
CC(C)(C)CC(=O)Nc1nnc(-c2cccs2)s1	IMPase Li inh 11µM
O[C@@H](C1=C/C(=C\c2ccncc2)c2ccccc21)c1ccncc1	none (no result: IMPase cell inh, Lamin A splicing)
CCNc1c(NC(=O)c2ccccc2OCC)c(=O)oc2ccccc12	none (no result: Lamin A splicing, IMPase Li inh)
COc1ccccc1Oc1c(C)oc2c(CN3CCN(C)CC3)c(O)ccc2c1=O	none
CCCCn1c(SCC(=O)c2ccccc2)nc2sc3c(c2c1=O)CCCC3	none (no result: Lamin A splicing, IMPase Li inh)
COc1ccc(-c2nc(C)c(CCNC(=O)c3ccco3)s2)cc1	none (no result: IMPase cell inh, IMPase Li inh)
Cc1nc(SCC(=O)Nc2ccccc2)c2oc3ccccc3c2n1	none (no result: IMPase Li inh)
CCOC(=O)/C(C)=N/NC(C)=O	none (no result: IMPase cell inh, Lamin A splicing)
CC(C)(C)OC(=O)NCCCC1=CC2=CC(=O)C(C)(OC(=O)c3cnc4ccccc4n3)C(=O)C2=CO1 (stereo not drawn)	none (no result: IMPase cell inh, Lamin A splicing)
CCc1nnc(NC(=O)CSc2nc(-c3ccccc3)cc(-c3ccc(F)cc3)c2C#N)s1	Lamin A splicing inconclusive, IMPase Li inh 10µM
COC(=O)c1ccccc1NC(=O)CSc1nnnn1-c1ccc(C)cc1C	Lamin A splicing inconclusive, IMPase Li inh 10µM
Cc1ccc(/C(O)=C2/C(=O)C(=O)N(CCN3CCOCC3)C2c2cccnc2)cc1 (stereo not drawn)	none
C[C@H]1Cc2c(COc3ccccc3)nc3c(c2CO1)CN(C(=O)C1CC1)CC3	none (no result: IMPase cell inh)
